Source: PubChem BioAssay (NCI)
The panel holds about 79,000 compounds, 15% with a hit somewhere; the sample as a whole holds those more often. Active and inactive are the calls of the source. Rule as the data show it: active = growth inhibition above about 70%; inactive = the rest.

Tests used:
[1] = NCI Yeast Anticancer Drug Screen. Data for the rad50 strain (AID 155);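 also: 0% = growth of vehicle-only cultures of the same strain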; conditions: S. cerevisiae rad50 strain growth inhibition; at 50.0 µM; stronger effect = higher value
Summary of the method: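 DNA repair mutant yeast, compound exposure, growth read-out; inhibition is taken relative to vehicle.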

[2] = NCI Yeast Anticancer Drug Screen. Data for the mec2-1 strain (AID 157); conditions: S. cerevisiae mec2-1 strain, at 50.0 µM, stronger effect = higher value
Summary of the method: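 Strain: mec2-1 (DNA repair/cell cycle alteration). Compound exposure, then growth measured; inhibition expressed relative to vehicle.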

[3] = NCI Yeast Anticancer Drug Screen. Data for the sgs1 mgt1 strain (AID 161);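 also: 0% = growth of cultures given vehicle only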; conditions: S. cerevisiae sgs1 mgt1 strain, at 50.0 µM, stronger effect = higher value
Summary of the method: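 Genetically altered yeast, compound exposure, growth inhibition relative to vehicle.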

[4] = NCI Yeast Anticancer Drug Screen. Data for the cln2 rad14 strain (AID 165);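 also: 0% = growth equal to vehicle treated cultures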; conditions: S. cerevisiae cln2 rad14 strain, at 50.0 µM, stronger effect = higher value
Summary of the method: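 Compounds are applied to the cln2 rad14 yeast strain, and growth is then compared with that of vehicle-treated cultures to give inhibition.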

[5] = NCI Yeast Anticancer Drug Screen. Data for the bub3 strain (AID 167); conditions: S. cerevisiae bub3 mutant strain, at 50.0 µM, stronger effect = higher value
Summary of the method: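 In this screen, a yeast mutant lacking normal mitotic checkpoint function is challenged with compound. Relative growth versus vehicle gives the inhibition value.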

[6] = NCI Yeast Anticancer Drug Screen. Data for the mlh1 rad18 strain (AID 175); conditions: S. cerevisiae mlh1 rad18 strain growth inhibition; at 50.0 µM; stronger effect = higher value
Summary of the method: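 Read-out is yeast growth inhibition, calculated against vehicle-only controls. The compound was applied to a strain engineered with DNA damage repair alterations.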

Measured: growth inhibition

Oc1c(CNCc2ccccc2)cc(CNCc2ccccc2)c(O)c1CNCc1ccccc1
inactive: [1] 5.3% | [2] 8.85% | [3] -4.8% | [4] 3.2% | [5] 17.3% | [6] -14.8%

COC1OC(COC(=O)c2ccc([N+](=O)[O-])cc2)C(O)C1SC#N (stereo unspecified)
inactive: [1] 43.5% | [2] -2.3% | [3] 41.3% | [4] -10.1% | [5] 13.2% | [6] 42.8%

COc1ccc(C(=O)N/N=C/c2ccccc2OC)cc1
inactive: [1] -3.1% | [2] 31% | [3] 25.4% | [4] -10.6% | [5] 27.9% | [6] 32%

NCC(=O)NCCC(=O)O
inactive: [1] 3.15% | [2] -6.7% | [3] 1.75% | [4] 4.6% | [5] -24.6% | [6] -4.6%

Cc1ncc([N+](=O)[O-])n1CCCl
inactive: [1] -1.8% | [2] 12.2% | [3] 3.35% | [4] -27.2% | [5] -0.15% | [6] -4.35%

Cc1cccc(C)c1NC(=O)C(=O)CC(=O)CO
inactive: [1] -9.45% | [2] -18.3% | [3] 14.1% | [4] 10.8% | [5] 21% | [6] -6.25%

CC(=O)[CH-]C(=O)c1ccccc1.CC(=O)[CH-]C(=O)c1ccccc1.CC(C)CCCC(C)[C@H]1CCC2[C@@H]3CC=C4C[C@@H]([O-])CC[C@]4(C)C3CC[C@@]21C.CC[O-].[Ti+4] (stereo partly specified)
inactive: [1] 11.2% | [2] 0.05% | [3] 10.2% | [4] -33.9% | [5] 23.2% | [6] 3.85%

O=C(Oc1c(Cl)cc(Cl)cc1C=Nc1ccc(Cl)cc1)c1ccccc1
active: [2] 71.4% | [3] 88.7% | [6] 83.9%
inactive: [1] 67.1% | [4] 42.4% | [5] 58.2%

C=CCNC(=S)Nc1cccc(O)c1
inactive: [1] -8.05% | [2] -11.6% | [3] -11.6% | [4] -31.8% | [5] -10.9% | [6] -2.55%

COc1cc(/C=C/C=C(C(=O)O)C(=O)O)cc(OC)c1OC
inactive: [1] -5% | [2] -1.2% | [3] -14.7% | [4] -11.4% | [5] -6.2% | [6] -4.45%

C[Si](C)(/C(=C/COCc1ccccc1)CCOC1CCCCO1)c1ccccc1 (stereo unspecified)
inactive: [1] -5.4% | [2] -6.95% | [3] -17.1% | [4] -10.9% | [5] 0.6% | [6] -27.4%

COc1ccc2c(c1)CCN1CCc3ccccc3CC21 (stereo unspecified)
inactive: [1] 30.6% | [2] 43.4% | [3] 58.5% | [4] 45.9% | [5] 53.4% | [6] 42.6%

Cc1c(C(=O)O)c(-c2ccc([N+](=O)[O-])cc2)c(C=O)n1-c1ccccc1
inactive: [1] -4.9% | [2] 10.9% | [3] 3.3% | [4] -8.5% | [5] 25.7% | [6] 22.9%

CCOC(=O)c1cnc(N(C)C)nc1SC(=N)N
inactive: [1] -15.2% | [2] -0.7% | [3] -24.4% | [4] -53.9% | [5] -7.5% | [6] -18.6%

Cc1nc[nH]c1[N+](=O)[O-]
inactive: [1] -6.6% | [2] -11% | [3] -10% | [4] 2.2% | [5] -0.85% | [6] -12.7%

CC[C@@H]1CN(C)[C@H]2Cc3c([nH]c4ccccc34)C(=O)C[C@H]1C2C(=O)OC (stereo partly specified)
inactive: [1] 13.5% | [2] -14.5% | [3] -19.6% | [4] -47.3% | [5] -26.2% | [6] 18.7%

O=C(O)c1cc2c([nH]1)-c1cccnc1C(=O)C2=O
inactive: [1] -9.6% | [2] -11.3% | [3] -15.8% | [4] -18.8% | [5] -1.4% | [6] 14.1%

CN(C)c1nc2ccccc2[nH]1
inactive: [1] 2.6% | [2] -4.25% | [3] 11.9% | [4] -1.35% | [5] -4.85% | [6] -2%

O=C1OC(c2ccc([N+](=O)[O-])cc2)=N/C1=C\c1ccc(Cl)c(Cl)c1
inactive: [1] 31.9% | [2] 21.8% | [3] 43.6% | [4] 28.1% | [5] 25.2% | [6] 46.2%

COc1cc(C2(C)SCCCS2)c(I)c(OC)c1OC
inactive: [1] -8.55% | [2] -3.05% | [3] -8.15% | [4] 13.2% | [5] 2.85% | [6] -14.4%

CCC1C(C)(C)c2cc(C)c(C(C)=O)cc2C1(C)C (stereo unspecified)
inactive: [1] -8.1% | [2] -8.75% | [3] 7.15% | [4] -49.5% | [5] 25.6% | [6] -3.75%

CC(C)(CO)CN1CCCC1
inactive: [1] 10.3% | [2] -25.9% | [3] -4.05% | [4] 1.3% | [5] 3% | [6] 0.8%

CC(CN(C)C)C(/C=C/c1ccccc1)=N\Nc1ccccc1 (stereo unspecified)
inactive: [1] -5.7% | [2] 23.4% | [3] 7.85% | [4] -6.3% | [5] -2.1% | [6] 3.25%

O=C(O)CN(CC(=O)O)Cc1ccccc1
inactive: [1] -22.3% | [2] 8.7% | [3] 6.8% | [4] -71.4% | [5] 7.9% | [6] 4.2%

O/N=C1\CC2CC1C1CC3(CC3)C21 (stereo unspecified)
inactive: [1] -6.85% | [2] -9.6% | [3] -0.15% | [4] -0.9% | [5] -22.2% | [6] 20.6%

CC12CCC(=O)C=C1CCC1C2C(=O)CC2(C)C1CCC2(O)C(=O)Cn1c(=O)cc[nH]c1=O (stereo unspecified)
inactive: [1] 10.1% | [2] 7.75% | [3] 25.6% | [4] 11.8% | [5] 0.3% | [6] 7.65%

O=C1C=C/C(=N\N=C(c2ccccc2)c2ccccc2)O1
inactive: [1] -38.1% | [2] -67.8% | [3] -49.6% | [4] 7.45% | [5] -42.7% | [6] -28.2%

C=C(C)C12CC3CC/C(=N/O)C(C1)C3(N1CCOCC1)C/C2=N/O (stereo unspecified)
inactive: [1] -21.6% | [2] -18.9% | [3] -16.2% | [4] -12.3% | [5] -7.15% | [6] -25.9%

Cc1ccc2nc(CC(=O)c3ccccc3)c(CC(=O)c3ccccc3)nc2c1
inactive: [1] 0.7% | [2] -17% | [3] 2.25% | [4] 24.1% | [5] 0.15% | [6] -2.9%

O=C/C(=C(/Br)I)c1ccccc1
inactive: [1] 5.25% | [2] 2.85% | [3] 24.9% | [4] 8.7% | [5] 8.7% | [6] -27.1%

Cc1ccc(C(=O)Nc2ccc([N+](=O)[O-])cc2)cc1
inactive: [1] 4.2% | [2] -6.75% | [3] -0.35% | [4] -2.75% | [5] -5.35% | [6] -2.95%

CCC(=O)/C=C/c1cc(OC)c(OC)c(OC)c1
inactive: [1] 7.15% | [2] -24.9% | [3] -4.4% | [4] -36.9% | [5] -9.1% | [6] 2.4%

COc1ccc(CN2CCCN(Cc3ccc(OC)cc3OC)C2c2cc(OC)ccc2OC)c(OC)c1
inactive: [1] -0.85% | [2] -0.85% | [3] 1.3% | [4] 10.5% | [5] -1.85% | [6] -0.4%

CC(=O)Oc1ccc(C(c2ccccc2)c2ccccc2)c2ccccc12
inactive: [1] -9.8% | [2] -13.4% | [3] -1.95% | [4] 2.85% | [5] -52.8% | [6] -18.9%

C[N+]1(C)CC2C3C=C(I)C(C3)C2C1 (stereo unspecified)
inactive: [1] 26.8% | [2] 17.4% | [3] 15.2% | [4] 48.4% | [5] 11.9% | [6] 26.1%

O=S(=O)(c1cnccc1N1CCN(CCO)CC1)N1CCCC1
inactive: [1] 6.4% | [2] -11.2% | [3] 8.5% | [4] -7.6% | [5] 3.05% | [6] -1.5%

CN(C)CCC(N)(P(=O)([O-])[O-])P(=O)([O-])[O-].N.N.[Pt+2]
inactive: [1] -24.5% | [2] 2.2% | [3] 3.15% | [4] 12.9% | [5] 12.3% | [6] 3.95%

CCCCCCOC(=O)c1ccccc1Cl
inactive: [1] 5.75% | [2] 9.35% | [3] -3.05% | [4] -16.9% | [5] 26.4% | [6] 34.2%

CNc1ccc(C(=O)O)cc1
inactive: [1] -7.8% | [2] -14% | [3] -2.25% | [4] 5.1% | [5] -0.5% | [6] -9.9%

c1ccc(N2CCN(c3ccccc3)C2)cc1
inactive: [1] -33.8% | [2] -13.3% | [3] -12.8% | [4] 8.65% | [5] 9.1% | [6] 11.5%

COc1ccc(Cl)cc1/C=C\C=N\OCC(=O)O
inactive: [1] 5.2% | [2] 1.85% | [3] 1.05% | [4] -43.6% | [5] -5.85% | [6] 7.25%
